How the values were obtained:
Test in all cases: PBM binding z-score (relative to random genomic background probes); higher = stronger binding; sequences stand for … in GC…GCGATTGACAGCGTAGAATGAAGG
[1] = tested on: RARg:RXRa (NR concentration 270 nM, RXRa partner concentration 90 nM)
How it was run: (§1)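 Regression normalization was applied to scanned fluorescence from custom Agilent 4×180K protein-binding microarrays. Before scanning, arrays were incubated 1 h with ligand-free nuclear receptor dimers, and binding was detected with antibodies against each partner (one per run). Binding z-scores use the random background probes as reference.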

[2] = tested on: RARg homodimer (NR concentration 270 nM)
How it was run: as §1

[3] = tested on: RXRa DBDmut IVT, anti-RXR (DBD mutation: RXRa K156A/R161A, NR concentration 90 nM)
How it was run: as §1

[4] = tested on: RXRa homodimer (NR concentration 180 nM)
How it was run: as §1

[5] = tested on: THRa:RXRa (NR concentration 90 nM, RXRa partner concentration 90 nM)
How it was run: as §1

[6] = tested on: THRa homodimer (NR concentration 90 nM)
How it was run: as §1

[7] = tested on: VDR homodimer (NR concentration 270 nM)
How it was run: as §1

Sequence | PBM binding z-score [1] | PBM binding z-score [2] | PBM binding z-score [3] | PBM binding z-score [4] | PBM binding z-score [5] | PBM binding z-score [6] | PBM binding z-score [7]
CGTCAAAGTCCAAGGTAACGTAACAGAAAGCAGC | 0.398 | 1.1 | 1.15 | -0.0038 | 1.31 | 0.878 | 0.231
CCTACTGGGCCATTCAGAGGGCATTGATCATATG | 1.43 | 0.891 | -0.189 | 0.134 | 0.0655 | -0.325 | 0.582
TCTAGTTGGTCACGGAGGTCACAAACGACGGGTA | 4.49 | 5 | 0.949 | 4.62 | 3.39 | 2.07 | 2.78
CCTGCGAGGTCATGGTCAGCTAATCTACAGTATG | 6.42 | 6.15 | 4.26 | 7.05 | 4.34 | 3.39 | 3.95
CCGAGTTGGTCAAGGTCACACACGCTATAGGTAC | 4.58 | 4.8 | 3.18 | 4.46 | 4.24 | 4.39 | 4.74
ATATGTAGGTTAGCTGGGGTCATTCACACTAGGC | 4.14 | 3.12 | 1.95 | 5.25 | 5.01 | 3.56 | 5.37
TACCCTAGGTCATTCAGGGGCCAGTATAGAAAGC | 6.19 | 5.02 | 1.56 | 3.18 | 3.65 | 1.29 | 1.84
CGAACTAGGTCGCCAGGACAGTGAAGAGGTTGGA | 0.757 | 1.27 | 0.47 | 0.761 | 1.68 | 0.578 | -0.15
TCTGCTAGGTCAACGTTGGTCAGCTAATCTGCTA | 3.78 | 4.83 | 1.06 | 2.32 | 3.21 | 0.755 | -0.37
AGTCAAACTTCAGGACGAGGTAACGTAAAGCACG | 0.505 | 0.586 | -0.343 | 0.511 | 2.44 | 1.77 | -0.0917
TCTCGGAGGACACTAAAGGTCAGAGCTCGACATC | 4.4 | 4.68 | 1.11 | 3.98 | 3.48 | 1.1 | 0.787
AATACAGGGTCATCGTAGGTCAGAGTACGCACAG | 6.41 | 5.81 | 3.75 | 6.77 |  | 2.38 | 4.46
GTTACAGGGTCAAGGCCAGAGTACGCGTATTGAT | 5.65 | 5.24 | 2.91 | 6.16 | 3.62 | 1.53 | 2.86
AGAATGAGGTCACCAAAGATCAGGGAAACGCTTG | 6.82 | 7.16 | 4.12 | 7.51 | 4.63 | 3.75 | 3.69
ATATGTAGGTTAGCTGAGGTCATTCAGACTAGGC | 3.95 | 3.72 | 1.9 | 4.53 | 5.33 | 4.38 | 5.55
ATATGTAGGTTAACTGGGGTCATTCAGACTAGGC | 4.95 | 3.7 | 2.76 | 5.82 |  | 3.07 | 5.41
GCTGCTAGGTCAACTGATGGCCAGCTAAAGCTCG | 4.59 | 5.33 | 1.01 | 2.75 | 2.89 | 0.674 | -0.329
TCTCGGAGGAAACGAAAGGTCAGAGCTCGACATC | 4.03 | 3.59 | 0.822 | 4.07 | 2.59 | 0.0929 | 0.612
CAAACTAGGTCACGAGAGGTCAAAGTCGAATGAC | 7.59 | 8.3 | 2.82 | 7.93 |  | 2.88 | 5.09
AATACAAGGTCATCGTAGGCCAGAGTACGCACAG | 6.21 | 6.23 | 3.94 | 6.37 | 4.47 | 2.74 | 4.03
CCGAGTAGGTTACGAGGGGTCATTCAGTGCGAAT | 5.1 | 3.76 | 1.89 | 5.85 |  | 0.607 | 5.41
CAAACCAGGTCAAGAGGTCAAAGTCCGCTTCCCG | 8.29 | 7.56 | 3.21 | 8.5 |  | 3.54 | 5.13
CAAACCAGGTCACAGAGGTCAAAGTCCGTGCGTA | 7.52 | 7.53 | 4.06 | 8.5 |  | 3.92 | 8.47
TCTGCTAGGTCAACGATGGTCAGTTAATCTGCTA | 4.12 | 4.95 | 0.834 | 2.5 | 2.93 | 0.73 | -0.183
AATACAGGGTCATCTTAGGCCAGAGTACGCACAG | 5.61 | 5.2 | 3.85 | 6.42 |  | 2.11 | 3.76
GCTGCTAGGTCAACTGATGGTCATCTAAAGCTCG | 5.46 | 5.43 | 1.87 | 3.25 | 3.09 | 1.12 | 0.187
TATTCAGGGTCAAAGGCCAGAGTACGAATGTCGA | 6.24 | 5.27 | 3.3 | 7.75 | 3.83 | 1.25 | 3.62
GATACAGGGTCGGCTAGAGGCCAGAGTATGGAAA | 4.14 | 1.5 | -0.0719 | 1.49 | 1.22 | -0.62 | 0.35
